Assay outcomes as filed in PubChem.
Compounds with a hit are over-represented: about 3% of the library has one in this group of screens.
Mtb FBA inh – Mtb FBA enzyme inhibitors, primary screen, biochemical, fluorescence, strain H37Rv; purified M. tuberculosis FBA, fluorescence read-out; inhibition, % at 1 µM; hit rate 2.3% among 360,000; in the data active = inhibition above about 27%;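 note: 0% = vehicle and 100% = reference inhibitor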
Target sequence (P9WQA3 whole entry, looked up): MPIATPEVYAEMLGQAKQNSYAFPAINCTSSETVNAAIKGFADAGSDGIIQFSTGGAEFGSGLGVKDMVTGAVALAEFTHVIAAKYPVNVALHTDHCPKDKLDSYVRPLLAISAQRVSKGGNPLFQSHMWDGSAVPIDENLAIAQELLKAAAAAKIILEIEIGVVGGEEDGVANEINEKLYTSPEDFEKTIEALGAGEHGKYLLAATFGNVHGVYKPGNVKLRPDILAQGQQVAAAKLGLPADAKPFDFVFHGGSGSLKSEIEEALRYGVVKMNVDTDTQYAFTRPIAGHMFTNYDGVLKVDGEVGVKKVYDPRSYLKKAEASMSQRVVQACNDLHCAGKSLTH
BioA inh – M. tuberculosis BioA enzyme inhibitors, primary screen, biochemical, plate reader, single point, HTS. 7,8-diaminopelargonic acid synthase BioA (Mycobacterium tuberculosis). purified M. tuberculosis BioA enzyme. inhibition, % at 9.99 µM. hit rate 0.096% among 360,000. AID 602481, 2012; in the data active = inhibition above about 40%; inconclusive = no clear call, values can overlap the other calls
GDH-TPI counter – GDH-TPI coupling enzyme inhibitors, primary screen, artefact control for M. tuberculosis FBA inhibitor project, biochemical, absorbance, full deck; hit rate 1.2% among 360,000; AID 588335, 2011; inhibition, % at 4.8 µM; GDH-TPI coupled enzyme counterscreen, NADH absorbance; in the data active = inhibition above about 30%;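 note: 0% = DMSO wells and 100% = wells lacking the enzyme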
FadD28 binding – inhibitors of FadD28 bisubstrate probe binding, primary screen, biochemical, fluorescence polarization, single point; Mycobacterium tuberculosis FadD28 fatty-acid-AMP ligase; hit rate 0.22% among 360,000; inhibition, % at 12.5 µM; in the data active = inhibition above about 8.5%, passing the limit was not always enough; inconclusive = no clear call, values can overlap the other calls
Rv3671c protease – Rv3671c serine protease inhibitors, primary screen, biochemical, fluorescence polarization, M. tuberculosis H37Rv; P9WHR9; AID 2606, 2010; hit rate 0.048% among 320,000; inhibition, % at 5.96 µM; in the data active = inhibition above about 38%;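 note: extracellular domain of Rv3671c used as enzyme; 0% = enzyme with DMSO and 100% = no enzyme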
Numbers without * were called inactive; ? = inconclusive; / = no result shown; + = active, no number.

SMILES	Mtb FBA inh	BioA inh	GDH-TPI counter	FadD28 binding	Rv3671c protease
N#Cc1cc2c(=O)n3ccccc3nc2n(CCCN2CCOCC2)c1=O	+	2	14	-2	9
Clc1ccc2c(c1)-c1ccccc1C1=NCCN12	51*	/	20	-4	/
CC(O)c1ccc(Oc2cnccn2)cc1 (stereo unspecified)	190*	0	-1	1	-6
COc1cc(C)nc(Nc2nc(C)c(C(C)=O)s2)n1	-3	-2	35*	2	-18
CC(C)NC(=O)N(C)C[C@H]1Oc2ccc(NC(=O)NC3CCCCC3)cc2C(=O)N([C@H](C)CO)C[C@H]1C	/	2	/	/	/
CCNc1nc(Oc2ccc(F)cc2)cc(C(F)(F)F)n1	2	0	-3	0	-5
O=C(N/C(=C/c1ccc(Br)cc1)c1nc2ccccc2[nH]1)c1ccco1	5	-1	32*	0	-13
Cc1ccccc1N1C(=O)c2cccc3cccc(c23)C1=O	2	-2	35*	0	-4
C[C@@H]1CN([C@@H](C)CO)C(=O)c2cc(NC(=O)Cn3cnnn3)ccc2O[C@H]1CN(C)Cc1ccc(Cl)c(Cl)c1	/	5	/	/	/
Nc1ccc(C(=O)Nc2nc3ccccc3s2)cc1	6	1	34*	-1	0
O=C(Nc1nnc(S(=O)(=O)N2CCCC2)s1)c1cccc([N+](=O)[O-])c1	3	-4	39*	-1	5
COc1cc([C@H]2Oc3cc([C@H]4Oc5cc(O)cc(O)c5C(=O)[C@@H]4O)ccc3O[C@@H]2CO)ccc1O	5	0	34*	-3	-3
CO[C@H]1CN(C)C(=O)c2cc(NC(=O)Nc3ccc(C(F)(F)F)cc3)ccc2OC[C@@H](C)NC[C@H]1C	/	5	/	/	/
C/C(=N\Nc1c([N+](=O)[O-])c(C)nn1C)c1ccc(F)cc1F	0	-1	33*	1	6
COc1cc(-c2nc(-c3ccc4c(c3)-c3ccccc3S4(=O)=O)c(-c3ccccc3)[nH]2)cc(OC)c1O	-2	/	9	-1	-7
CC1=C(/C=C/C(C)=C/C=C/C(C)=C/C(=O)Nc2ccc(O)cc2)C(C)(C)CCC1	-3	-2	35*	-4	11
CCOC(=O)CN1C(=O)C(CC)Oc2ccccc21 (stereo unspecified)	0	0	-1	-2	2
O=C(Nc1ccccc1)N1C[C@@H]2[C@H](c3ccccc31)[C@H](CO)N2C(=O)c1ccncc1	/	-2	/	/	/
O=C(Oc1ccc2c3c(c(=O)oc2c1)CCC3)c1ccco1	+	-19	7	-2	-6
Cc1c(C)n(C)c2ccc(C(=O)NCCCN3CCN(c4ccc(F)cc4)CC3)cc12	-1	-1	10	-1	-2
CCCN(C)C[C@@H]1OCCCC[C@@H](C)Oc2ccc(NS(=O)(=O)c3cccs3)cc2C(=O)N([C@H](C)CO)C[C@@H]1C	/	-2	/	/	/
CCCNC(=O)Nc1ccc2c(c1)C(=O)N(C)C[C@H](OC)[C@H](C)CN(Cc1cccnc1)[C@H](C)CO2	/	0	/	/	/
O=c1oc2cc(O)ccc2cc1S(=O)(=O)c1ccccc1	+	0	15	0	6
COc1ccc2cc(C(=O)C3CCCN(C(=O)c4ccnn4C)C3)ccc2c1 (stereo unspecified)	155*	3	9	-5	-4
CN(C(=O)COC(=O)C1=COCCO1)C1(C#N)CCCCC1	4	-4	13	-1	3
SMILES	Mtb FBA inh	BioA inh	GDH-TPI counter	FadD28 binding	Rv3671c protease
O=C(Cc1ccccc1)c1ccc(O)cc1O	3	/	38*	-1	/
C=CCOc1ccc(C2OC34CCCCC3C(C#N)(C#N)C2(C#N)C(=N)O4)cc1 (stereo unspecified)	58*	-8	4	?	7
N#Cc1cc2c(=O)n3ccccc3nc2n(Cc2cccnc2)c1=O	+	1	1	-5	1
CC(C)OCCCNC(=O)c1c(N)n(Cc2cccs2)c2nc3ccccc3nc12	34*	0	13	-9	-177
O=C(NNc1nc2cc3c(cc2s1)OCO3)c1ccc(F)cc1	5	0	-13	-1	-2
COc1cc(C2NC(=O)NC(C)=C2C(=O)OC2CCCCC2)cc(Cl)c1O (stereo unspecified)	184*	0	5	-2	0
Cc1cc(OCc2nn[nH]n2)c2c(C)c(CC(=O)O)c(=O)oc2c1	+	/	19	-2	7
C[C@H](CO)N1C[C@H](C)[C@H](CN(C)C(=O)c2ccccc2)OCCCC[C@H](C)Oc2ccc(NC(=O)Nc3ccc(F)cc3)cc2C1=O	/	-6	/	/	/
COc1ccc(C2Nc3ccccc3NC3=C2C(=O)CC(C)(C)C3)cc1 (stereo unspecified)	2	-5	11	1	3
COc1ccc(S(=O)(=O)N2C[C@H](O)COC[C@@H]3O[C@@H](CC(=O)NCc4ccc(Cl)c(Cl)c4)CC[C@H]32)cc1	/	1	/	/	/
COc1ccccc1[C@H]1C(c2ccccc2)=NN(c2ccccc2)[C@@H]1CO	79*	0	5	1	/
COc1ccc(/C=N/Nc2cc(C)nc(-n3nc(C)cc3C)n2)c(OC)c1	0	/	37*	1	-6
COc1ccc(/C=C/C(=O)Nc2ccc(-n3nncc3-c3ccc(OC)c(OC)c3)cc2)cc1OC	-3	-2	36*	-2	-224
CO[C@H]1CN(C)C(=O)c2ccc(NC(=O)Nc3cc(F)ccc3F)cc2OC[C@H](C)NC[C@H]1C	/	2	/	/	/
Cc1noc(C)c1NC(=O)Nc1ccc2c(c1)C(=O)N(C)[C@@H]1CC[C@H](CC(=O)NCc3ccc(Cl)cc3)O[C@H]1CO2	/	4	/	/	/
COCC(=O)NC[C@H]1[C@H](c2ccc(-c3ccccc3)cc2)[C@H](CO)N1C(C)=O	/	-4	/	/	/
C[C@H]1CN([C@@H](C)CO)S(=O)(=O)c2ccc(C#CC3CC3)cc2O[C@@H]1CN(C)Cc1cccnc1	/	3	/	/	/
CN(C)S(=O)(=O)c1ccc(-c2csc(N/N=C/c3ccco3)n2)cc1	-3	/	33*	-4	2
CCOC(=O)C(/C=C(\C#N)C(=O)OCC)=C(/N)N1CCN(c2ccc(OC)cc2)CC1	-1	0	57*	0	-1
CO[C@@H]1CN(C)C(=O)c2cc(NC(=O)C3CCC3)ccc2OC[C@@H](C)N(Cc2ccc(F)cc2)C[C@@H]1C	/	0	/	/	/
C[C@@H]1CN([C@@H](C)CO)C(=O)c2cc(-c3cncnc3)cnc2O[C@@H]1CN(C)C(=O)Cc1ccccc1	/	-1	/	/	/
CN(C)/C=C1\N=C(c2ccc3c(c2)OCO3)OC1=O	6	-3	53*	0	-2
COCCOC(=O)N1C(=O)[C@@]2(c3cc(C#CC4(O)CCCCCC4)ccc31)[C@H](C(=O)N1CCN(c3ncccn3)CC1)[C@H]1C(=O)O[C@H](c3ccccc3)[C@H](c3ccccc3)N1[C@@H]2c1ccccc1OCCO	/	-4	/	/	/
Cc1c(CC(=O)O)c(=O)oc2cc(OCc3ccc(F)cc3F)ccc12	156*	0	18	1	-5
